Hits are enriched below; roughly 1.8% of the tested compounds scored in any of these assays.
LYPLA2 counter: blocks human lysophospholipase 2, a PME1 counter-screen; O95372; recombinant LYPLA2, FP-Rh probe fluorescence polarization; inhibition, % at 5.9 µM; 0.38% of 320,000 active; AID 2177;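 active = inhibition above the screen-wide mean plus 3 SD, limit set per campaign, cut at about 26% in these data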
Target sequence (O95372 whole entry, looked up): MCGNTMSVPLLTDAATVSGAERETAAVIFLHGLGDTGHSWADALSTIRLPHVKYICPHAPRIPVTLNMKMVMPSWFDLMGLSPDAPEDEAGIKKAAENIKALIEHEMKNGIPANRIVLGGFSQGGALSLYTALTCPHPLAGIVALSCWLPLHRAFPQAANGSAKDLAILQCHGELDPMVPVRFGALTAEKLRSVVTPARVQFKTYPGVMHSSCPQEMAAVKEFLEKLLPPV
PME-1 inh: blocks human protein phosphatase methylesterase 1; recombinant PME-1, FP-Rh probe fluorescence polarization; AID 2130; inhibition, % at 5.9 µM; 0.53% of 320,000 active;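 active = inhibition above the campaign mean of all compounds plus 3 SD, cut at about 26% in these data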;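 note: competitive labeling of PME-1 active site by serine hydrolase directed probe; inhibitors block probe labeling so polarization falls and inhibition rises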
Target sequence (Q9Y570 whole entry, looked up): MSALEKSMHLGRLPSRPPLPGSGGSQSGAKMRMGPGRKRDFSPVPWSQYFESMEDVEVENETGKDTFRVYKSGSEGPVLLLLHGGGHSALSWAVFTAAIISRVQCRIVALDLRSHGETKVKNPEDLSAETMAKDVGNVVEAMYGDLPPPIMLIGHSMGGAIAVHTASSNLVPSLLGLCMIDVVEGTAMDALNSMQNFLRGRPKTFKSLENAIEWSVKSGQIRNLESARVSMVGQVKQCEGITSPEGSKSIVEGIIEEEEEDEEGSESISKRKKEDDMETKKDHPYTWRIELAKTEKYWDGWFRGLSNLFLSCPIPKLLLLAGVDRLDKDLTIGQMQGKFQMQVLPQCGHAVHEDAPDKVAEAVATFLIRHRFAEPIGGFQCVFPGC
Fam108B counter: blocks mouse Fam108B hydrolase in RBBP9 counter-screen. recombinant Fam108B, FP-Rh probe fluorescence polarization. inhibition, % at 9.51 µM. 0.33% of 300,000 active. AID 1947;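 active = inhibition above the screen mean inhibition plus 3 SD, computed separately per campaign, cut at about 18% in these data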;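 note: inhibitors lower polarization as less probe binds the enzyme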
GSTO1 inh: counter-screen for RBBP9 inhibitors: inhibitors of human GSTO1 | recombinant GSTO1, activity-based probe fluorescence polarization | inhibition, % at 5.96 µM | 1.1% of 300,000 active;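 active = inhibition above the campaign mean inhibition plus 3 SD, cut at about 35% in these data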
LYPLA1 inh: counter-screen for PME1 inhibitors: inhibitors of human LYPLA1; recombinant LYPLA1, FP-Rh probe fluorescence polarization; inhibition, % at 5.9 µM; AID 2174; 0.16% of 320,000 active;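 active = inhibition above the mean of all tested compounds plus 3 SD, set per campaign, cut at about 14% in these data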;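 note: inhibitors block serine hydrolase probe labeling of LYPLA1 so polarization falls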
PAD4 inh: PAD4 (human) enzyme inhibition | Q9UM07 | recombinant PAD4, RCA probe fluorescence polarization | inhibition, % at 6.36 µM | 0.41% of 330,000 active;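 active = percent inhibition above a cutoff equal to the mean of all tested compounds plus 3 SD, cut at about 15% in these data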
LYPLA2 confirm: counter-screen for PME1 inhibitors: confirmation of human LYPLA2 inhibitors | recombinant LYPLA2, FP-Rh probe fluorescence polarization | AID 2232 | 72% of 1,100 active | inhibition, % at 5.9 µM | shares compounds with LYPLA2 counter;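 active = mean inhibition across replicates above the hit cutoff set in the primary screen, cut at about 26% in these data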;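 note: blocked labeling of the enzyme by serine hydrolase FP-Rh probe lowers polarization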
LYPLA2 gel ABPP: inhibitors of human LYPLA2. shares compounds with LYPLA2 counter. rhLYPLA2 in mouse brain proteome, gel ABPP FP-Rh. inhibition, % at 20 µM. 30% of 150 active. AID 652029;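 active = inhibition of LYPLA2 enzyme probe labeling above about 50%, limit read from the data; inactive = inhibition below that limit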;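 note: loss of FP-Rh probe labeling of the LYPLA2 gel band measured as band density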
Large screens that a line does not name were inactive (follow-up assays come after a bar, where shown).

COc1ccc2nc(NNC(=O)c3cc(=O)c4ccccc4o3)sc2c1	none
COc1ccc(N2CCN(C(=O)CCN3C(=O)c4ccccc4S3(=O)=O)CC2)cc1	LYPLA2 counter 34 | LYPLA2 confirm 34
Fc1ccc(C2=Nn3c(Cc4ccccc4F)nnc3SC2)cc1	LYPLA2 counter 27.7 | LYPLA2 confirm inactive
COc1ccc(NC(=O)OC(C)C)cc1	none
Cc1cc(OCC(=O)Nc2ccc(CN3CCOCC3)cc2)c2c(C)cc(=O)oc2c1	LYPLA2 counter 43 | LYPLA2 confirm 48
Cc1ccccc1NC(=S)N(Cc1ccco1)C(C)c1ccccn1 (configuration not stated)	none
COc1ccc(/C=N/N2CCN(Cc3ccc(C)cc3)CC2)cc1Br	LYPLA2 counter 26 | LYPLA2 confirm inactive
Cc1ncoc1C(=O)N1CCCC(N2CCN(c3cccc(C(F)(F)F)c3)CC2)C1 (configuration not stated)	LYPLA2 counter 63 | LYPLA2 confirm 69 | LYPLA2 gel ABPP inactive
Cc1ccc(C)c(N2C(=O)c3ccc(C(=O)OCC(=O)c4c(N)n(C)c(=O)n(C)c4=O)cc3C2=O)c1	LYPLA2 counter 26.3 | LYPLA2 confirm 44.1
Cc1cc(C)c(C(=O)N2CCCC(N3CCN(c4cccc(C(F)(F)F)c4)CC3)C2)o1 (configuration not stated)	LYPLA2 counter 52.0 | LYPLA2 confirm 50.5 | LYPLA2 gel ABPP inactive
CC(=O)c1ccc(OCc2cc(C(=O)N3CCC(Oc4ccccc4C)CC3)no2)cc1	none
COc1ccc(N2CCN(C(=O)c3cc4cc(Cl)ccc4[nH]3)CC2)cc1	LYPLA2 counter 37 | LYPLA2 confirm 50
O=C(Nc1ccc(S(=O)(=O)N2CCOCC2)cc1)c1cc(S(=O)(=O)N2CCOCC2)ccc1Cl	LYPLA2 counter 40 | LYPLA2 confirm 38
O=C(Nc1ccc(N2CCN(C(=O)c3ccco3)CC2)c(Cl)c1)c1c(F)c(F)c(F)c(F)c1F	LYPLA2 counter 61.7 | LYPLA2 confirm 64.1 | LYPLA2 gel ABPP 50.0
CCCCCCOc1ccc(OC(=O)c2ccncc2)cc1	LYPLA2 counter 47 | LYPLA2 confirm 56
O=c1c2ccccc2ncn1CCCSc1ccc(Cl)cc1	LYPLA2 counter 34 | LYPLA2 confirm 29
CCOC(=O)c1c(NC(=O)C(C)OC(=O)c2ccc(NC(=O)CC#N)cc2)sc2c1CCCC2 (configuration not stated)	none
COc1ccc(N(C(=O)CNC(=O)c2cccs2)C(C(=O)NC2CCCC2)c2cccnc2)cc1 (configuration not stated)	none
CCCCCCCCCCCCN1[C@@H](CC(=O)O)c2cc(F)ccc2S1(=O)=O	LYPLA2 counter 58.2 | LYPLA2 confirm 58.4 | LYPLA2 gel ABPP inactive
CC(=O)c1ccc(N2CCN(C(=O)c3ccc(OCc4c(C)noc4C)cc3)CC2)cc1	LYPLA2 counter 37 | LYPLA2 confirm 28
COc1ccc(N2CCN(C(=O)CN(C)S(=O)(=O)c3cccs3)CC2)cc1	LYPLA2 counter 29 | LYPLA2 confirm 36
CC(/C=N/NC(=O)Cn1nnc(N)n1)=C\c1ccc(C(C)C)cc1	LYPLA2 counter 62 | LYPLA2 confirm 70
CC(C)NC(=O)C(C)Oc1ccc(S(=O)(=O)NCc2ccc3c(c2)OCO3)cc1 (configuration not stated)	none
CCOc1ccc(S(=O)(=O)Nc2ncn[nH]2)cc1	none
COc1cccc(Oc2cc(Cl)nc(N)n2)c1	none
COc1ccc(OC)c(NC(=O)COC(=O)CC2CCCCC2)c1	none (no result: LYPLA2 counter, PME-1 inh, Fam108B counter, GSTO1 inh, LYPLA1 inh)
O=C(Nc1ccc(Nc2ccncc2)cc1)c1ccc([N+](=O)[O-])cc1	none
Cc1cc(OCC(=O)Nc2ccc(CN3CCOCC3)cc2)c2c(C)c(C)c(=O)oc2c1	LYPLA2 counter 30 | LYPLA2 confirm 36
COc1cc(S(=O)(=O)Nc2ccc(C)cc2)ccc1N=Cc1c(C)[nH]n(-c2ccc(C)cc2)c1=O	none
O=C(CCc1ccccc1)NC(=S)Nc1cc(C(F)(F)F)ccc1N1CCOCC1	LYPLA2 counter 31 | LYPLA2 confirm inactive
CC1(CCC(=O)N2CCCC(N3CCN(c4cccc(C(F)(F)F)c4)CC3)C2)CC1 (configuration not stated)	LYPLA2 counter 32 | LYPLA2 confirm 31
COc1ccc(C2CC(c3cccs3)=NN2C(=O)c2ccccc2)cc1OC (configuration not stated)	none
O=C(Nc1ccc(N2CCN(C(=O)c3cccs3)CC2)cc1)c1ccccc1F	LYPLA2 counter 27 | LYPLA2 confirm inactive
O=[N+]([O-])c1ccc(CN2CCN(c3ccc([N+](=O)[O-])cc3)CC2)cc1	LYPLA2 counter 47.2 | LYPLA2 confirm 31.3
COc1ccc(N2CCN(C(=O)c3ccc(-n4nc(C)cc4C)cc3)CC2)cc1	LYPLA2 counter 41 | LYPLA2 confirm 39
Cc1ccc2nc(-c3ccccc3)cc(C(=O)NCC(c3ccco3)N(C)C)c2c1 (configuration not stated)	none
CCCCCCCCCCCCN1[C@@H](CC(=O)O)c2cc(C(F)(F)F)ccc2S1(=O)=O	LYPLA2 counter 60.9 | LYPLA2 confirm 59.8 | LYPLA2 gel ABPP inactive
O=C(NC(=S)Nc1ccc2[nH]c(=O)[nH]c2c1)c1ccccc1F	none
O=C(CNC(=O)c1ccc(S(=O)(=O)N2CCCC2)cc1)N/N=C/c1c(Cl)cccc1Cl	LYPLA2 counter 26.1 | LYPLA2 confirm inactive
CCCN(C(=O)c1cnccn1)c1c(N)n(Cc2ccccc2)c(=O)[nH]c1=O	none (no result: Fam108B counter, GSTO1 inh)
O=C(CCC(=O)c1ccc(Oc2ccccc2)cc1)Nc1ccc(C(=O)O)cc1	none
COc1ccc2c(c1OC)C(=O)OC2C1c2c(cc3c(c2OC)OCO3)CCN1C (configuration not stated)	none
CC1CCN(C2=C(NS(=O)(=O)c3ccc(Cl)cc3)C(=O)c3ccccc3C2=O)CC1	none
COc1ccc(N=Nc2ccc3ccccc3c2)c(O)c1	none
COc1cc(/C=N/Nc2nc3ccccc3s2)ccc1OC(=O)c1ccccc1F	none
COc1ccc(CSc2nncn2N)cc1Br	none

High-throughput results from PubChem.
